Hit rate of the full screen: of about 44,000 compounds, about 30 (0.07%) were called active. Not shown: some 1% with an inconclusive outcome. This is one part of a sample in which actives are shown more often than they occur. No stated cut-off is given here; in the data, active means inhibition above about 54% (passing the limit was not always enough); inconclusive means no clear call, values can overlap the other calls.
Target: Histone-lysine N-methyltransferase NSD2 (Homo sapiens) (UniProt O96028)
Assay: inhibitors of human NSD2, primary screen, biochemical, plate reader, single point (AID 624260);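 further: inhibitors reduce the monomethyl H3K36 fluorescence signal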
Conditions: NSD2-SET H3K36me1 DELFIA fluorescence, at 12.5 µM, stronger effect = higher value

Sequence of Histone-lysine N-methyltransferase NSD2 (Homo sapiens) (O96028 whole entry, looked up): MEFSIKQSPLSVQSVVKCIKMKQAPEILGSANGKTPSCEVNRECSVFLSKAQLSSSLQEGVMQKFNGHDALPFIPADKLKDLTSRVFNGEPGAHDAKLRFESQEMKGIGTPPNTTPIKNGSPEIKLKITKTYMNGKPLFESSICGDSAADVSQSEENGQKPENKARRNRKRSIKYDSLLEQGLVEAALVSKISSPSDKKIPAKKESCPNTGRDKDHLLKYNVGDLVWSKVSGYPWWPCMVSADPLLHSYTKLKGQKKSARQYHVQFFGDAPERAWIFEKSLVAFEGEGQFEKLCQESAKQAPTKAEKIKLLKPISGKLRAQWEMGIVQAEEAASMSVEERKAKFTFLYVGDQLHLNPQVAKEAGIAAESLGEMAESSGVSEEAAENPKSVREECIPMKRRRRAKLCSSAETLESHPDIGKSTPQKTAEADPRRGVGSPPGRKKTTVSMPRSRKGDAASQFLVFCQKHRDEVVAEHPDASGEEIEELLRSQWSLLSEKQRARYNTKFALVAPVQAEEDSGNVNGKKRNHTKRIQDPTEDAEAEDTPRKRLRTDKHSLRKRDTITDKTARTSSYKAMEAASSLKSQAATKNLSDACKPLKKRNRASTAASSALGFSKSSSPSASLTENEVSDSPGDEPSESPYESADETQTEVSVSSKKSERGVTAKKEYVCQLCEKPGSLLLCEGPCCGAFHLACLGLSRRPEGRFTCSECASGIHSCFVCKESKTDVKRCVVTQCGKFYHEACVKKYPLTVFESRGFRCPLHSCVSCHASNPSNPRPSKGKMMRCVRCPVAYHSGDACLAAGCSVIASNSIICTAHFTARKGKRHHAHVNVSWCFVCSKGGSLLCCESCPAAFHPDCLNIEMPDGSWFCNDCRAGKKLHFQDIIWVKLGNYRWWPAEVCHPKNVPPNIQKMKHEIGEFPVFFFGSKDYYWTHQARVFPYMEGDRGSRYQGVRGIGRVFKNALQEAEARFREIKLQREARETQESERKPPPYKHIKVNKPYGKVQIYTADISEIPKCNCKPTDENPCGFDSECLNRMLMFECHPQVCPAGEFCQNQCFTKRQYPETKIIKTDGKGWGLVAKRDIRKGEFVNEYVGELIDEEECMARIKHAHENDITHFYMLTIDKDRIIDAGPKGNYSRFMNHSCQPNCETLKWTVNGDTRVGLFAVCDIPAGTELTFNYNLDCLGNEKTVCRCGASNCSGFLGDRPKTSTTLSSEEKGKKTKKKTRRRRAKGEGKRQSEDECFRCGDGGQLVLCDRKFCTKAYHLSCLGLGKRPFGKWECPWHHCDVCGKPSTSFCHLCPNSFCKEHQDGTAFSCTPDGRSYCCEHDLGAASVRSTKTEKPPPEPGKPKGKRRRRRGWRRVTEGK

inhibition, inactive:
CCCNC(=O)C[C@H]1C[C@@H]2c3cc(NC(=O)COC)ccc3O[C@@H]2[C@@H](CO)O1 3.25%, COC(=O)C[C@@H]1C[C@H]2c3cc(NC(=O)CN(C)C)ccc3O[C@H]2[C@H](CO)O1 6.16%, CCCN(C)C[C@H]1Oc2cc(C#CCC(C)C)ccc2S(=O)(=O)N([C@H](C)CO)C[C@H]1C 0.338%, C[C@H](O)C#Cc1cnc2c(c1)C(=O)N([C@@H](C)CO)C[C@H](C)[C@@H](CN(C)C(=O)c1ccncc1)O2 0.0295%, COc1cccc(-c2cnc3c(c2)C(=O)N([C@@H](C)CO)C[C@@H](C)[C@H](CN(C)C(=O)CN(C)C)O3)c1 8.01%, C[C@@H]1CN([C@@H](C)CO)C(=O)Cc2cc(NS(=O)(=O)c3ccc(Cl)cc3)ccc2O[C@H]1CN(C)Cc1ccc(C(F)(F)F)cc1 -12.4%, C[C@H](CO)N1C[C@H](C)[C@@H](CN(C)S(=O)(=O)c2cccc(F)c2)Oc2ncc(-c3cccc(F)c3)cc2C1=O -2.04%, C[C@H](CO)N1C[C@H](C)[C@@H](CN(C)S(=O)(=O)c2ccc(F)cc2)Oc2ccc(NC(=O)CCCCCC(=O)Nc3ccccc3N)cc2CC1=O -1.08%, COc1ccc(CN(C)C[C@@H]2OCCCC[C@@H](C)Oc3ccc(NS(=O)(=O)c4ccc(F)cc4)cc3C(=O)N([C@@H](C)CO)C[C@H]2C)cc1 -2.7%, CCCC#Cc1cnc2c(c1)C(=O)N([C@H](C)CO)C[C@@H](C)[C@@H](CN(C)C(=O)C1CCOCC1)O2 11.1%, CCC(=O)N(C)C[C@@H]1Oc2cc(C#CCOC)ccc2S(=O)(=O)N([C@@H](C)CO)C[C@@H]1C 4.65%, C[C@@H]1CN([C@H](C)CO)S(=O)(=O)c2ccc(C#C[C@@H](C)O)cc2O[C@H]1CN(C)C(=O)C1CCCCC1 -2.77%, COc1ccc(S(=O)(=O)Nc2ccc3c(c2)C(=O)N([C@@H](C)CO)C[C@H](C)[C@H](CN(C)Cc2ccc4c(c2)OCO4)OCCCC[C@H](C)O3)cc1 2.05%, CC(C)CC#Cc1cnc2c(c1)C(=O)N([C@@H](C)CO)C[C@@H](C)[C@@H](CN(C)C(=O)c1cccnc1)O2 -0.174%, O=C(C[C@H]1C[C@@H]2c3cc(NC(=O)CC4CC4)ccc3O[C@@H]2[C@@H](CO)O1)NCc1cc(F)ccc1F 9.35%, C[C@@H]1CN([C@@H](C)CO)C(=O)c2cc(-c3ccncc3)cnc2O[C@@H]1CN(C)C(=O)C1CCCCC1 1.45%, C[C@@H]1CN([C@@H](C)CO)S(=O)(=O)c2ccc(Br)cc2O[C@@H]1CN(C)C(=O)CN(C)C 16.9%, C[C@@H]1CN([C@@H](C)CO)C(=O)Cc2cc(NC(=O)Nc3ccc4c(c3)OCO4)ccc2O[C@H]1CN(C)S(=O)(=O)c1ccc(F)cc1 5.36%, CC(=O)N(C)C[C@H]1Oc2cc(C#CCN(C)C)ccc2S(=O)(=O)N([C@H](C)CO)C[C@H]1C -0.922%, CCCNC(=O)N(C)C[C@H]1Oc2ncc(-c3cccc(C#N)c3)cc2C(=O)N([C@@H](C)CO)C[C@H]1C -7.82%, COc1ccccc1S(=O)(=O)N(C)C[C@@H]1Oc2cc(C#CCC3CCCC3)ccc2S(=O)(=O)N([C@H](C)CO)C[C@H]1C -16.6%, C/C=C/c1ccc2c(c1)O[C@H](CN(C)C(=O)CN(C)C)[C@H](C)CN([C@@H](C)CO)S2(=O)=O 1.3%, C[C@@H]1CN([C@@H](C)CO)C(=O)Cc2cc(NS(C)(=O)=O)ccc2O[C@H]1CN(C)S(=O)(=O)c1ccc(F)cc1 5.39%, Cc1cc(C)c(/C=C2\C(=O)Nc3ccccc32)[nH]1 -2.13%, COc1ccc(NC(=O)N(C)C[C@H]2Oc3ncc(C#C[C@@H](C)O)cc3C(=O)N([C@H](C)CO)C[C@H]2C)cc1 -13%, CCC(=O)N(C)C[C@H]1Oc2cc(-c3ccc(C)cc3)ccc2S(=O)(=O)N([C@@H](C)CO)C[C@H]1C -0.743%, C[C@@H]1CN([C@@H](C)CO)S(=O)(=O)c2ccc(Br)cc2O[C@H]1CN(C)S(=O)(=O)c1ccccc1 0.606%, COc1cccc(CNC(=O)C[C@H]2CC[C@@H](NC(=O)C3CCC3)[C@@H](CO)O2)c1 2.46%, C[C@H](CO)N1C[C@H](C)[C@@H](CN(C)S(=O)(=O)c2ccc(Cl)cc2)Oc2ccc(NS(C)(=O)=O)cc2CC1=O 1.76%, C[C@@H]1CN([C@H](C)CO)S(=O)(=O)c2ccc(Br)cc2O[C@@H]1CN(C)Cc1cncnc1 1.53%, C[C@H](CO)N1C[C@H](C)[C@H](CN(C)CC2CCCC2)Oc2ncc(Br)cc2C1=O 0.26%, C[C@H](CO)N1C[C@H](C)[C@@H](CN(C)C(=O)Nc2ccc3c(c2)OCO3)Oc2ccc(NS(=O)(=O)c3ccc(Cl)cc3)cc2CC1=O 1.14%, CCCC#Cc1cnc2c(c1)C(=O)N([C@H](C)CO)C[C@H](C)[C@@H](CN(C)S(=O)(=O)c1ccccc1)O2 8.48%, C[C@@H]1CN([C@H](C)CO)C(=O)c2cc(NS(=O)(=O)c3ccccc3)ccc2O[C@@H](C)CCCCO[C@H]1CN(C)S(=O)(=O)c1ccc(Cl)cc1 -1.56%
